Assay outcomes: PubChem, several laboratories
Only some compounds are listed: those with a hit (about 3.3% of all), similar ones and a draw of the others.
HNF4A DNA FP – change in binding of human HNF4A to DNA, primary screen, biochemical, fluorescence polarization, FITC-DNA. Hepatocyte nuclear factor 4-alpha (Homo sapiens), P41235. 1 h. activity change, % at 10 µM. 360,000 compounds, 0.3% hits. AID 1224865, 2016; in the data active = activity change above about 30%, passing the limit was not always enough
Target sequence (P41235 whole entry, looked up): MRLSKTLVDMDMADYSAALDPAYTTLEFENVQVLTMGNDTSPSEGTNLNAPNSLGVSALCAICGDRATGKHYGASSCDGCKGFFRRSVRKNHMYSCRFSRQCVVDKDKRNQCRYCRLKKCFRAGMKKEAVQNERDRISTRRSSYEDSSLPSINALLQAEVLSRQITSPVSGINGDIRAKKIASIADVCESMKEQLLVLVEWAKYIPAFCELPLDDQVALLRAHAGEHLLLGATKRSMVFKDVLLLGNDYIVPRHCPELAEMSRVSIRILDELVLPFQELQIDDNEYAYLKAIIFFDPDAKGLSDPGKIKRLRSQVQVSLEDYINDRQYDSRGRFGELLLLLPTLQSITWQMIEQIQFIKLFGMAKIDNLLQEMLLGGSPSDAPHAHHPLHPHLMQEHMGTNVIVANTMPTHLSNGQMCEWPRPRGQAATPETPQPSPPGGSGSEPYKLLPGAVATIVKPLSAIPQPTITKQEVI
PHOSPHO1 inh – PubChem AID 1565. 290,000 compounds, 1.1% hits. recombinant PHOSPHO1, absorbance phosphatase assay. inhibition, % at 13.3 µM; in the data active = inhibition above about 60%
TPT1 inh – Candida albicans TPT1 enzyme inhibitors, primary screen, biochemical, fluorescence polarization | tRNA 2'-phosphotransferase TPT1 (Candida albicans SC5314) | recombinant caTPT1, FP RNA substrate dephosphorylation | inhibition, % at 5 µM | 300,000 compounds, 0.81% hits | AID 1962, 2009;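 active = inhibition above the mean of all tested compounds plus 3 SD, set per screening campaign, cut at about 24% in these data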;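 note: plate controls were DMSO alone for no effect and ferristatin control at 100 nM for full effect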
NRP1-CendR mod – modulators of CendR peptide binding to NRP-1, primary screen, biochemical, fluorescence polarization, uHTS; Neuropilin-1 (Homo sapiens), O14786; FAM-RPARPAR peptide binding to NRP-1; inhibition, % at 25 µM; 360,000 compounds, 0.85% hits;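 active = inhibition or corrected inhibition above about 18%, plus a signal ratio from 0.5 to 1.5, limit read from the data, passing the limit was not always enough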
Rpn11 inh – Rpn11 (PSMD14) deubiquitinase inhibitors, primary screen, biochemical, fluorescence polarization, uHTS; inhibition, % at 20 µM; 26S proteasome non-ATPase regulatory subunit 14 (Homo sapiens), O00487; 360,000 compounds, 0.59% hits; human 26S proteasome, Ub4-pepOG fluorescence polarization; 20S core pre-blocked with epoxomicin; AID 588493, 2011;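 active = inhibition at 20 µM, scaled to each plate's controls, above about 33%, limit read from the data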
Target sequence (O00487 whole entry, looked up): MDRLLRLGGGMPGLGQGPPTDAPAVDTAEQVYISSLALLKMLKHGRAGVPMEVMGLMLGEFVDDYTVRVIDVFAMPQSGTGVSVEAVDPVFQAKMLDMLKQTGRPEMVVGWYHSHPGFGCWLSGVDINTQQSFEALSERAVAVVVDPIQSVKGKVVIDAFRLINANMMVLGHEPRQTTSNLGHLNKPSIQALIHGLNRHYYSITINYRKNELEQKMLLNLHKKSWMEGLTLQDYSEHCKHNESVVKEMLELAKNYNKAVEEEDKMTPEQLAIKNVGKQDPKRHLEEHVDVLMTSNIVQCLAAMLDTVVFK
Fh CTSL1 inh – Fasciola hepatica cathepsin L1 inhibitors, primary screen, counter-screen for PFM18AAP inhibitor project, biochemical, QFRET, fluorogenic peptide substrate; recombinant F. hepatica cathepsin L1, Z-Leu-Arg-MCA fluorescence; inhibition, % at 5.96 µM; 300,000 compounds, 0.49% hits;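 active = inhibition above the mean of all tested compounds plus 3 SD, set per screening campaign, cut at about 17% in these data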;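 note: 0% = plate median of test compound wells and 100% = 1 µM Z-Phe-Ala-diazomethylketone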
Rpn11 inh conf – Rpn11 (PSMD14) deubiquitinase inhibitors, confirmation, biochemical, fluorescence polarization, single concentration | shares compounds with Rpn11 inh | purified human 26S proteasome, Ub4-pepOG fluorescence polarization; proteasome pretreated with epoxomicin | inhibition, % at 20 µM | 1,900 compounds, 29% hits | AID 602318, 2012
MMP-2 counter – MMP-2 enzyme inhibition, confirmation, counter-screen for RPN11 inhibitor project, biochemical, fluorescence, single concentration | shares compounds with Rpn11 inh | recombinant MMP-2, FRET peptide cleavage fluorescence | inhibition, % at 20 µM | 1,900 compounds, 4% hits;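 note: human MMP-2 activated beforehand with APMA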
Thrombin FP – bovine thrombin protease inhibition, confirmation, counter-screen for Rpn11 inhibitor project, biochemical, fluorescence polarization, single concentration. AID 602333, 2012. 1,900 compounds, 13% hits. inhibition, % at 20 µM. bovine thrombin cleavage of Ub4-pepOG. shares compounds with Rpn11 inh;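 active = mean inhibition at least 40% at 20 µM, or signal 3 deviations below plate average, so some actives read negative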;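 note: plate controls were thrombin with DMSO for no effect and buffer wells lacking thrombin for full effect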
Starred values were filed as active, the others as inactive; nt = no result given; + = active, no number. Cut-off read from the data, not from the text of the source, unless noted: active = inhibition above about 40%; inactive = the rest.

SMILES | HNF4A DNA FP | PHOSPHO1 inh | TPT1 inh | NRP1-CendR mod | Rpn11 inh | Fh CTSL1 inh | Rpn11 inh conf | MMP-2 counter | Thrombin FP
Nc1nc2c(ncn2[C@@H]2O[C@H](CNS(=O)(=O)c3cccnc3)[C@@H](O)[C@H]2O)c(=O)[nH]1 | -2.2 | nt | nt | -2.8 | -1.9 | nt | nt | nt | nt
CC(=O)Oc1ccc(/C=N\NC(=O)c2cc3c(ccc4ccccc43)o2)cc1 | 12.8 | 36.6 | -3.4 | 16.7 | 129.1* | 0.3 | 55.5* | -201.5 | -14.8
NC(=O)CSc1ccc(F)cc1 | -4.2 | 23.6 | 0.1 | -5.2 | -2.6 | -0.1 | nt | nt | nt
CCOC(=O)CC1=C(C(=O)OCC)C(c2cccnc2)C(C#N)=C(N)O1 (centres undefined) | -1.2 | -43.0 | -4.3 | 0.7 | -1.5 | 0.1 | nt | nt | nt
Cc1ccnn1CCC(=O)N1CCCC(N2CCN(c3cccc(Cl)c3)CC2)C1 (centres undefined) | -0.2 | 31.3 | -4.2 | 5.2 | -2.7 | -0.5 | nt | nt | nt
S=c1[nH]nc(CCc2nc3ccccc3[nH]2)n1-c1cccc(Cl)c1 | -3.4 | -83.7 | -1.4 | 2.3 | 1.0 | 2.1 | nt | nt | nt
CC(C)(C)OC(=O)NCCCCCNC(=O)c1nc[nH]c1C(=O)N1CCc2ccccc2C1 | -3.5 | nt | nt | 2.4 | 1.6 | nt | nt | nt | nt
Cc1nnc(N2CCCC(C(=O)NCc3ccc(OC(C)C)cc3)C2)c2nn(-c3ccccc3)c(C)c12 (centres undefined) | 15.1 | 47.5 | 4.8 | -76.8 | 53.0* | 3.6 | 22.7 | -11.2 | 9.7
O=C(CSc1nnc2c(n1)[nH]c1ccc(F)cc12)OCc1ccccc1 | -0.1 | -6.8 | -4.5 | 6.9 | 89.4* | 0.1 | -5.3 | 6.6 | -9.9
C=CCn1c2ccccc2c2nnc(SCC(=O)OC)nc21 | 1.8 | nt | nt | -8.6 | 0.7 | nt | nt | nt | nt
Cc1cc(OC(=O)c2ccc(Cl)cc2Cl)nc(C)n1 | -2.3 | -17.6 | -0.7 | -1.8 | + | -0.5 | -2.2 | -46.1 | 5.5
C=CCOC(=O)C1=C(C)NC(SCC(N)=O)=C(C#N)C1c1cccs1 (centres undefined) | 2.7 | 15.8 | -2.9 | 0.6 | 4.5 | 0.4 | nt | nt | nt
Cc1ccc(N(CC(=O)NCCSCc2ccco2)S(=O)(=O)c2ccc(C)cc2)cc1 | 30.3 | 5.4 | -0.1 | 8.2 | 53.0* | -3.5 | 21.0 | 15.4 | 8.3
Cc1cc(Br)ccc1SCC(=O)OC/C(O)=C(\C#N)c1nc2ccccc2[nH]1 | 27.5 | 39.6 | 16.6 | -65.7 | 46.2* | 1.9 | 18.1 | -44.2 | 0.0
CCCCCCCCCCCCCCCC[n+]1ccc(C(N)=O)cc1 | 14.5 | 5.7 | 0.8 | 5.5 | 67.2* | 5.8 | 14.7 | -10.4 | -18.4
CCOC(=O)C1=C(C)N(CCCC(=O)O)C(=O)NC1c1ccc(Br)cc1 (centres undefined) | nt | nt | -0.5 | nt | nt | -1.4 | nt | nt | nt
CSc1nnc(-c2ccccc2)c(-c2ccccc2)n1 | 2.7 | -3.1 | -6.2 | -3.8 | 2.3 | 1.4 | nt | nt | nt
O=C(NC1CCCCC1)C(c1cccs1)N(C(=O)c1ccccn1)c1ccccc1 (centres undefined) | -2.4 | -19.4 | 2.1 | 5.2 | 6.4 | -0.9 | nt | nt | nt
Cc1ccc2[nH]c(O)c(N=Nc3ccccc3C)c2c1 | 7.4 | 19.0 | 2.8 | -4.8 | 54.0* | 0.3 | 64.5* | -38.3 | -18.1
COc1ccc(Cc2c(-c3ccc(C)cc3)nc3c(C)cc(Br)cn23)c(C)c1 | 17.7 | nt | nt | -34.2 | 48.9* | nt | 22.1 | 16.3 | 13.0
CCOC(=O)c1[nH]c(CSc2nnnn2-c2ccccc2C)c(C(=O)OCC)c1C | 15.3 | -48.0 | 2.1 | -35.1 | 62.5* | 1.6 | 30.4 | 12.1 | 5.3
CCN(CC)C(=O)CSc1nc2c(sc(=S)n2-c2ccccc2OC)c(=O)n1-c1ccccc1 | 0.5 | 5.2 | -6.0 | 1.0 | 40.7* | 4.7 | 1.9 | 10.2 | 17.5
COc1ccc(C(CNC(=O)CNC(=O)c2cccc(F)c2)N2CCOCC2)cc1 (centres undefined) | 1.2 | nt | nt | -12.4 | 12.1 | nt | nt | nt | nt
N#Cc1ccc(-c2ccc(OCC(=O)NCC(=O)Nc3ccc(F)c(F)c3F)cc2)cc1 | -1.0 | -0.9 | 2.0 | -8.4 | 143.6* | 1.1 | 96.7* | -29.7 | -5.3
S=c1[nH]nc(-c2cc(-c3ccccc3)n[nH]2)n1/N=C/c1ccc(Cl)c(Cl)c1 | 9.0 | -10.5 | 0.5 | -17.9 | 58.5* | 0.0 | 54.7* | 14.6 | -15.0
SMILES | HNF4A DNA FP | PHOSPHO1 inh | TPT1 inh | NRP1-CendR mod | Rpn11 inh | Fh CTSL1 inh | Rpn11 inh conf | MMP-2 counter | Thrombin FP
C=CCOc1c(Cl)cc(CNCCC)cc1Cl | -1.8 | 11.3 | 0.1 | -3.0 | 0.0 | 0.4 | nt | nt | nt
CCOC(=O)c1c(NC(=O)CN2CCCc3ccccc32)sc(C)c1CC | 8.5 | 3.0 | 4.6 | -17.8 | 44.1* | 0.5 | -1.4 | -25.6 | 5.5
CCNC(=O)NC(=O)CSc1ccc2ccccc2c1 | -2.0 | 16.6 | 0.3 | 1.4 | 5.3 | 0.0 | nt | nt | nt
S=C(Nc1cc(Cl)ccc1Oc1ccccc1)N1CCN(c2ccccn2)CC1 | 7.6 | 33.7 | nt | 5.0 | 35.6* | nt | -8.1 | 46.5* | -3.3
Cc1cc(C)c(OCC(=O)OCCNC(=O)c2cccnc2)c(C)c1 | 2.2 | -16.4 | -1.3 | -8.0 | -8.9 | 0.6 | nt | nt | nt
COc1ccc(C2C(C#N)=C(N)Oc3cc4c(cc32)OCO4)cc1 (centres undefined) | -2.6 | 0.2 | 3.1 | -19.4 | -0.6 | -3.2 | nt | nt | nt
CC(=O)C(=Nc1ccc(Cl)cc1Cl)NNc1cccc(Cl)c1 | 2.5 | 54.7 | -1.1 | -0.6 | 0.2 | 2.8 | nt | nt | nt
CCCn1c(SC/C(O)=C(\C#N)c2nc3ccccc3[nH]2)n[nH]c1=O | 6.8 | 48.4 | 12.7 | -32.4 | 38.6* | 1.5 | 33.5 | -9.7 | 29.6
CCN(CC)CCCNC(=O)c1nn(-c2ccc(OC)cc2OC)c(=O)c2ccccc12 | 20.2 | 2.1 | -1.8 | 1.1 | 47.8* | 1.9 | 11.4 | 3.9 | 15.2
